In the library only some 3% were active in any assay of this set; here they are far more common.
rTrxR1 inhibitor = blocks rat thioredoxin reductase 1; O89049; recombinant rTrxR1, NADPH fluorescence consumption, selenite substrate; Potency, µM (highest dose often 114 µM), hits mostly inhibitors; hit rate 1% among 390,000; note: nearly all actives have a fitted effect of over 65% in size
Target sequence (O89049 whole entry, looked up): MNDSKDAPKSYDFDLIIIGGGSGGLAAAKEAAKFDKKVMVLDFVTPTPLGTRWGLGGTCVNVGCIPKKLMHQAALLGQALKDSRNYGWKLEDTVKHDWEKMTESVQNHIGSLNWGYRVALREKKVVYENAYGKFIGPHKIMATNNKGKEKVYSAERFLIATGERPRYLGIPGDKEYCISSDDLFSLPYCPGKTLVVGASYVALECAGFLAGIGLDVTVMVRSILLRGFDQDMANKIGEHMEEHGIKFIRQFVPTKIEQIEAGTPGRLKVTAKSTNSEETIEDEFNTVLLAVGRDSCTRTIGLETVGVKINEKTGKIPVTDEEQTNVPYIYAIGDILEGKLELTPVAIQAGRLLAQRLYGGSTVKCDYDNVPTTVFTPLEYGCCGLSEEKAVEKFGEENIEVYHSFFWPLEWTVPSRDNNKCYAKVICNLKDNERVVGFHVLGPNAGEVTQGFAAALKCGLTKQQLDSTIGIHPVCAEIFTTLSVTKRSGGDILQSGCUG
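Rat TrxR1 (90 nM in the dispensed reagent) was pre-reduced with 400 uM NADPH for 5 min at room temperature, then incubated with compound for 15 min. After 400 uM selenite was added, NADPH fluorescence (Ex 340/Em 450 nm) was followed for 8 min.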
Nrf2 ARE act = activators of Nrf2 (ARE) signaling. AID 624171. AREc32 ARE-luciferase reporter (MCF7-derived line), luminescence, 24 h. Potency, µM (highest dose often 46.1 µM), most hits filed as activators. hit rate 0.31% among 410,000; note: nearly all actives have a fitted effect of over 65% in size
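AREc32 cells carrying an ARE-driven firefly luciferase reporter were seeded at 1000 cells/well in OPTI-MEM with 5% FBS, then exposed to compound for 24 hr at 37 deg C. Luminescence was read with Steady-Glo after 30 min at RT.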
Nrf2 inh = blocks Nrf2 signaling; A549 ARE-Fluc reporter, luciferase luminescence, 18-24 h; hit rate 2.1% among 360,000; AID 504444; Potency, µM (doses to about 46 µM), hits mostly inhibitors; note: nearly all actives have a fitted effect of over 60% in size
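Two sequential reads on A549 ARE_Fluc cells exposed to compound for 18-24 h: a CellTiter-Fluor fluorescence read for viability, then a luciferase luminescence read for Nrf2/ARE activity.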
GALK inhibitor = galactokinase (human) inhibition | P51570 | Purified GALK, Kinase-Glo residual ATP luminescence | Potency, µM (top dose mostly 57.5 µM), hits mostly inhibitors | hit rate 0.007% among 270,000 | AID 1868
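Quantitative HTS: GALK 5 nM, ATP 35 uM, galactose 100 uM, 1 h room temperature, then luciferase-based ATP detection.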
TrxR1 substrate = rat thioredoxin reductase 1 substrate activity | Potency, µM (doses to about 114 µM) | hit rate 0.01% among 390,000 | AID 588456 | purified TrxR1 substrate turnover, NADPH consumption readout; note: nearly all actives have a fitted effect of over 50% in size
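Rat TrxR1, dispensed at 90 nM, was prereduced with 400 uM NADPH (final) for 5 min at ~22 deg C, then incubated with compound 15 min before 400 uM selenite. A first-read NADPH fluorescence drop versus no-compound background flagged substrates.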
A549 viability = A549 cytotoxicity, counter-screen for Nrf2 inhibitors; A549 ARE-Fluc cells, CellTiter-Fluor viability, 18-24 h; Potency, µM (series often up to 46 µM), most hits filed as inhibitors; hit rate 0.16% among 390,000; AID 504648
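A549 ARE_Fluc cells in 5% FBS OPTI-MEM were exposed to compounds in concentration-response for 18-24 h at 37 deg C. Viability was read by CellTiter-Fluor fluorescence (Ex 405/Em 525) after 30 min, before the luciferase read.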
Numbers stand for hits; . = inactive; ? = inconclusive; / = no result given; ! = not confirmed by another sample; [ ] = another dose, or the depositor's remark. Calls come from the whole dose curve; as a rule, active = well fitted curve in the direction sought with a large enough effect; inconclusive = small, poorly fitted or top-dose-only effect, or another doubt; inactive = no such curve, though single readings can be large; an effect the other way counts as inactive or inconclusive.

SMILES	rTrxR1 inhibitor	Nrf2 ARE act	Nrf2 inh	GALK inhibitor	TrxR1 substrate	A549 viability
O=C(c1ccccc1[N+](=O)[O-])N(CCc1ccccc1)Cc1ccccc1	.	.	?	.	.	.
COc1ccc(OCC(=O)NC(Cc2c[nH]c3ccccc23)C(=O)O)cc1 (centres undefined)	.	.	.	/	.	.
O=C(Nc1ccccc1)c1ccc(S(=O)(=O)NCc2cccnc2)cc1	.	.	13µM	.	.	.
COc1ccc(CNC(=O)c2cc3cc(S(=O)(=O)N4CCCCC4)ccc3n2C)c(OC)c1	.	.	/	/	.	.
N#Cc1c(Cl)nsc1NC(=O)c1ccccc1	.	.	2.6µM	.	.	?
O=C(Nc1ccc(-c2nc3ccccc3o2)c(O)c1)c1cc(-n2cnnc2)ccc1Cl	.	.	10.3µM	.	.	/
Nc1cc(-c2ccccc2)c[nH]c1=O	/	/	7.31µM	/	/	5.8µM
COc1cc(CNc2ccc(C(=O)O)cc2)cc(Br)c1OCC(=O)NC(C)(C)C	.	.	?	.	.	.
CN(C)S(=O)(=O)c1cc(NC(=O)COC(=O)/C=C/c2ccco2)ccc1Cl	3.55µM	.	.	.	.	.
O=C(Nc1ccc(S(=O)(=O)NC2=NCCCCC2)cc1)c1ccc(Cl)cc1Cl	.	.	16.4µM	/	.	.
Cc1cccc(N2C(=O)CS(=O)(=O)C23C(=O)N(Cc2c(F)cccc2Cl)c2ccccc23)c1 (centres undefined)	.	.	?	/	.	.
Cc1cc(Nc2c(C)n(C)n(-c3ccccc3)c2=O)n2c(nc3ccccc32)c1C#N	35.5µM	.	.	.	.	.
Cc1ccc(S(=O)(=O)c2nnn3c2nc(Nc2ccc(C(C)C)cc2)c2sccc23)cc1C	.	.	21µM	/	.	.
O=C(O)c1ccccc1C(=O)Nc1ccc(Oc2cccc3ccccc23)cc1	.	.	21µM	.	.	.
CCCCCCCCC(=O)N/N=C/c1cccc(Br)c1	.	.	21µM	.	.	.
O=C(Nc1ccc(OC(F)F)cc1)c1nc(S(=O)(=O)Cc2ccccc2F)ncc1Cl	3.55µM	/	/	/	.	/
O=C(CC1(O)C(=O)N(CCc2ccccc2)c2ccccc21)c1ccco1 (centres undefined)	.	.	.	.	.	.
COc1cccc(OCc2cc(C3Nc4ccccc4C(=O)N3Cc3ccco3)ccc2OC)c1 (centres undefined)	?	.	.	.	.	.
COc1ccc(OC)c(-c2cc(C(=O)Nc3c(C)nn(Cc4ccc(Cl)cc4)c3C)no2)c1	.	.	/	.	.	.
c1coc(-c2ccnc(-n3cccc3)n2)c1	.	?	?	.	.	.
O=C1c2ccccc2-c2onc3ccc(Oc4ccccc4)c1c23	?	7.08µM	?	.	.	?
Cc1ccc(C)c(/C=C/C(=O)c2ccccc(=O)c2O)c1	50.1µM	?	23.1µM	/	.	?
Cc1ccc(C)c(S(=O)(=O)c2nnn3c2nc(NC2CCCCC2)c2sccc23)c1	.	.	?	/	.	?
O=C(CCl)N1CCCC1c1ccc2c(c1)OCCO2 (centres undefined)	25µM	.	?	.	.	.
O=C1C=CC(n2cc(F)c(=O)[nH]c2=O)O1 (centres undefined)	/	25µM	/	/	/	/
SMILES	rTrxR1 inhibitor	Nrf2 ARE act	Nrf2 inh	GALK inhibitor	TrxR1 substrate	A549 viability
CCCN(CCC)C(=O)c1cc2c(=O)[nH]c3ccc(C)cc3c2s1	.	.	18.4µM	.	.	.
Cc1ccc(-c2nc3ccc(Cl)cn3c2Nc2ccccc2)o1	?	/	.	/	.	.
O=C1Cc2cc(S(=O)(=O)N3CCN(c4ccc(C(F)(F)F)cc4)CC3)ccc2N1	/	/	?	/	/	.
COc1ccc(CCNC(=O)CSc2nnnn2-c2cccc(C(C)=O)c2)cc1OC	.	.	.	/	.	.
Cc1cc(S(=O)(=O)Nc2cc(C)c(O)c(C)c2)c(C)s1	.	?	10.3µM	.	.	.
Cc1ccc(N(C)C(=O)c2cc(S(=O)(=O)N3CCc4ccccc43)cn2C)cc1	.	.	.	/	.	.
C[n+]1ccc(/C=C/c2cccs2)cc1	.	.	2.31µM	.	.	8.2µM
COc1ccc(-c2nc3cc(NC(=O)Cc4ccc(Cl)cc4)ccc3o2)cc1OC	.	.	23µM	/	.	?
COC(=O)c1sc2cccc(F)c2c1S(=O)(=O)NCc1ccc(Cl)cc1	.	11µM	.	/	.	.
CC(=O)OCCNc1cc(SC(C)C)c2nonc2c1[N+](=O)[O-]	.	.	.	.	.	?
CCN(CC)c1cc(NCCO)c([N+](=O)[O-])c2nonc12	.	.	.	.	.	?
Cc1ccc(CNC(=O)c2cnn3c(C)c(Cc4c(F)cccc4Cl)c(C)nc23)cc1	.	.	/	/	.	.
Cc1ccc(-n2c(SCc3nc(-c4ccc(Cl)cc4)no3)nnc2-c2ccncc2)cc1	.	.	23.1µM	/	.	.
CC(=O)CCS(=O)(=O)c1ccc(Oc2ccc(S(=O)(=O)CCC(C)=O)cc2)cc1	50.1µM	?	.	.	.	.
Cc1ccc(OCC(=O)Nc2cc3nn(-c4ccccc4)nc3cc2C)cc1	.	.	.	/	.	.
COc1ccc(-n2ccnc(NCc3cccs3)c2=O)cc1OC	.	.	.	/	.	.
COc1cccc(-c2csc3ncnc(Sc4nnnn4C)c23)c1	.	?	26µM!	/	.	?
Cc1cc(C)nc(NN2C(=O)/C(=C/c3ccccc3)SC2=S)n1	.	.	.	.	.	.[1.84 µM]
CC(C)/C=C(/C(=O)c1ccc(Cl)cc1Cl)n1cncn1	.	?	.	.	.	.
COc1ccc(OC)c(NC(=O)C(=O)NNC(=O)C23CC4CC(CC(C4)C2)C3)c1	.	.	.	.	.	.
COc1cc(C(=O)Nc2nc(C)c(Cc3ccc4c(c3)OCO4)s2)cc(OC)c1OC	.	.	14.6µM	.	.	.
COc1ccc(/C=C2\N=C(C)OC2=O)cc1OC(C)=O	45µM	.	.	.	.	.
COc1ccc(CN(C)CC(=O)Nc2ccccc2C(F)(F)F)cc1	.	.	.	.	.	.
CC(Oc1ccccc1)C(=O)N[C@@H]1C(=O)N2[C@@H]1SC(C)(C)[C@@H]2C(=O)OCc1ccccc1 (some centres undefined)	50.1µM	/	/	/	.	/
CCOc1ccc(NC(=O)c2ccc(NC(=O)c3ccc(CN4CCOCC4)cc3)cc2)cc1	.	.	.	.	.	.
COc1ccc(Cl)cc1S(=O)(=O)Nc1cccc(-c2ccc(N3CCOCC3)nn2)c1	.	.	/	/	.	.
CCOc1ccccc1N(C)C(=O)Cn1cnc2sc(C)c(S(=O)(=O)N3CCC(C)CC3)c2c1=O	.	.	.[9.27 µM]	/	.[2.29 µM]	.
